# This is a sample that favours compounds with a hit; in the whole collection about 17% have one here.
# TDP1 block – TDP1 (human) enzyme inhibition | Q9NUW8 | recombinant TDP1, AlphaScreen DNA substrate cleavage | Potency, µM (doses to about 130 µM), inactives show at the highest dose activity change, negative = inhibition, hits mostly inhibitors | 350,000 compounds, 0.28% hits; also: % is scaled to controls: 0 for no effect and ±100 for the full control effect; nearly all actives have a fitted effect of over 40% in size
#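 Tdp1 1 nM final; 15 min RT w/ cpd; substrate 15 nM, 5 min; beads 10 ug/ml, 10 min; AlphaScreen read. Neg ctrl: no enzyme.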
# DT40 TDP1 no CPT – qHTS for Inhibitors of human tyrosyl-DNA phosphodiesterase 1 (TDP1): qHTS in cells in absence of CPT; Potency, µM (highest dose often 46.2 µM), without a hit: top-dose activity change, negative = growth inhibition, most hits filed as inhibitors; 420,000 compounds, 15% hits; DT40 Tdp1-/- hTDP1 cells, no CPT, ATP luminescence, 48 h; AID 686978, 2013; also: % is scaled to controls: 0 for no effect and ±100 for the full control effect; nearly all actives have a fitted effect of over 55% in size
#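 No-CPT arm: Tdp1-/-;hTDP1 DT40 cells (400/well) plus compounds, incubated ≥48 hr at 37 °C. Readout CellTiter-Glo luminescence.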
# TDP1 cell CPT – growth inhibition of DT40 Tdp1-/-;hTDP1 cells with camptothecin (screen for TDP1 inhibitors); chicken DT40 Tdp1-/-;hTDP1 cells + 20 nM CPT, ATP luminescence, 48 h; Potency, µM (top dose mostly 46.2 µM), for the others: top-dose activity change, negative = growth inhibition, most hits filed as inhibitors; 420,000 compounds, 12% hits; AID 686979; also: % is scaled to controls: 0 for no effect and ±100 for the full control effect; nearly all actives have a fitted effect of over 55% in size
#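 Cell growth measured by CellTiter-Glo luminescence after a minimum 48 h, 37 C compound exposure with 20 nM CPT in Tdp1-knockout DT40 cells stably expressing hTDP1, seeded 400/well; qHTS titration format.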
# ClpP mod – qHTS Assay for Activators of ClpP; ATP-dependent Clp protease proteolytic subunit (Bacillus subtilis (strain 168)), P80244; purified B. subtilis ClpP, FRET peptide cleavage, 20 min; Potency, µM (titrated, usually from 57.5 µM), inactives show at the top dose activity change, negative = active; 340,000 compounds, 1.9% hits; AID 651965, 2013; active = well fitted falling curve with a large enough effect; inconclusive = small, poorly fitted or top-dose-only effect; inactive = no such curve, though single readings can be large or run the other way; also: the source files actives as falling curves though it sought activators and does not explain the sign; nearly all actives have a fitted effect of over 65% in size
# Target sequence (P80244 whole entry, looked up): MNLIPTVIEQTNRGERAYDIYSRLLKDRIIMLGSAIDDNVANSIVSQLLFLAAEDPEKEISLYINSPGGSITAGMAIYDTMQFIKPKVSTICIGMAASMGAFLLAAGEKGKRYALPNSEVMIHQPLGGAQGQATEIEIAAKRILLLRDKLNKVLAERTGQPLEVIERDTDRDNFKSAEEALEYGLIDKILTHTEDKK
#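 Purified B. subtilis ClpP, 10 microg/mL final in Tris/HCl pH8 with KCl, BSA, glycerol and Tween-20, cleaved an Abz/nitrotyrosine-quenched decapeptide. Fluorescence (ex 320, em 430) was read at 0 and 20 min at room temperature. Delta was normalized to 5.8 microM ADEP and DMSO/no-enzyme controls.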
# Starred values were filed as active, the others as inactive; ? = inconclusive; nt = no result given; [ ] = remark or other dose. Unless noted, calls follow the shape of the dose curve; as a rule, active = well fitted curve in the direction sought with a large enough effect; inconclusive = small, poorly fitted or top-dose-only effect, or another doubt; inactive = no such curve, though single readings can be large; an effect the other way counts as inactive or inconclusive. Potency is read from the fitted curve at half-maximal effect.
SMILES,TDP1 block,DT40 TDP1 no CPT,TDP1 cell CPT,ClpP mod
N#C/C(=N\Nc1cccc(C(F)(F)F)c1)C(=O)c1csc(-c2cccnc2)n1,nt,26µM*,16µM*,3%
C[C@]12CCC(=O)C=C1CC[C@@H]1C2[C@@H](O)C[C@@]2(C)[C@H]1CC[C@]2(O)C(=O)CO (some centres undefined),7%,?,1%,nt
COc1ccc(/C=C/C(=O)c2c(O)c(OC)c3occc3c2OC)cc1OC,nt,10µM*,11µM*,-1%
COC(=O)c1cc(NC(=O)CCc2c(C)nc3c(c(C)nn3C(C)(C)C)c2C)cc(C(=O)OC)c1,6%,?,-20%,-8%
COc1ccc(CNc2nc(-c3cccnc3)nn2C(=O)C(C)C)cc1,2%,-23%,?,nt
COc1cc(/C=N/n2nnnc2N)cc(OC)c1OC,-4%,-12%,3%,4%
COc1cc(C2CC(=O)Nc3c2c(C)nn3-c2nncc(-c3ccc(C)cc3)n2)cc(OC)c1OC (centres undefined),9%,-14%,-16%,0%
CN1/C(=C\C=Nc2ccc3ccccc3c2)C(C)(C)c2ccccc21,2%,nt,nt,nt
COc1ccc(CN2C(=O)N(c3ccc(OC)cc3)C(=O)C2CC(=O)Nc2ccccc2)cc1 (centres undefined),-2%,?,-14%,0%
O=C(Nc1ccc(Cl)c(C(F)(F)F)c1)C(Cc1ccccc1)NS(=O)(=O)c1cccc2nsnc12 (centres undefined),-5%,?,?,7%
Cc1ccc(SCC(=O)NC(=O)Nc2ccc3c(c2)OCCO3)cc1C,0%,-2%,-21%,1%
CCN(CC)S(=O)(=O)c1ccc(C(=O)Nc2nnc(-c3ccco3)o2)cc1,7%,23µM*,?,0%
CCC(=O)Nc1cc(C(C)C)c(O)cc1C,4%,-16%,-6%,3%
COc1ccccc1NS(=O)(=O)c1cc(NC(=O)c2[nH]c(C)c(C(C)=O)c2C)ccc1N1CCOCC1,nt,2.9µM*,7.3µM*,-1%
COc1ccc(NC(=O)N2CCc3c([nH]c4ccc(OC)cc34)C2c2ccc(OC)cc2)cc1 (centres undefined),11%,21µM*,?,-6%
O=C(Cn1cnc2c(NCc3ccccc3)ncnc21)NCc1ccccc1,0%[56.1 µM],2.9µM*,4.1µM*,-2%
O=C(CCn1c(=O)c2cccn2c2ccc(F)cc21)NCCc1ccccc1,1%,18µM*,21µM*,-22%
Cc1ccccc1NC(=O)CN1C(=O)C2(SCC(=O)N2c2ccc(F)cc2)c2ccccc21 (centres undefined),3%,-19%,-17%,1%
CC1(C(=O)NS(=O)(=O)C2CC2)CCCN(C(=O)c2c(F)cccc2F)C1 (centres undefined),nt,4.6µM*,5.2µM*,1%
COc1ccc(COC(=O)c2cccc(S(=O)(=O)N3CCN(C(C)=O)CC3)c2)cc1,-4%,21µM*,?,-3%
CCCOc1ccc(C(=O)Nc2cccnc2)cc1,nt,?,?,-1%
Cc1cc2nc(/C(C#N)=C/c3ccncc3)[nH]c2cc1C,0%,16µM*,18µM*,7%
CCOC(=O)c1c(NC(=O)CN2CCCc3ccccc32)sc(C(C)=O)c1C,0%,21µM*,?,-2%
COc1ccc2c(c1)OC(C)CN(CCNC(=O)c1ccc(-n3cccn3)cc1)C2 (centres undefined),nt,-19%,6%[9.04 µM],nt
COCC1=C2c3ccccc3[C@@H]3CNC(=O)C3(C(=O)OC)C[C@@H]2n2c(=O)n(-c3ccccc3)c(=O)n2C1 (some centres undefined),4%,nt,nt,nt
SMILES,TDP1 block,DT40 TDP1 no CPT,TDP1 cell CPT,ClpP mod
COc1ccc(N(C(=O)c2cccnc2)S(=O)(=O)c2ccc(Cl)cc2)cc1,nt,-15%,?,3%
O=C(OCC(=O)N1CCCc2ccccc21)c1ccccc1NCCO,3%,?,-23%,32µM*
COC(=O)CCCn1cc(CN2CC(N(C)C)CS2(=O)=O)nn1 (centres undefined),nt,-21%,4%,2%
CC1CCN(S(=O)(=O)c2ccc3c(c2)C(=NO)c2cc(S(=O)(=O)N4CCC(C)CC4)ccc2-3)CC1,5%,0.73µM*,0.65µM*,-28%
Cc1cc(-c2nnc3n2CCCCC3)c(C)n1-c1ccccc1,3%,16µM*,?,-15%
Cc1ccc(NC(=O)c2ccc(Cn3cc(Br)cn3)o2)cc1,-12%,21µM*,?,-6%
CC(=O)Oc1c(I)cc(I)cc1C(=O)Nc1ccc(Cl)cc1,5%,21µM*,?,-3%
C=CCn1c2ccccc2c2nnc(SCCCn3c(=O)[nH]c4ccccc43)nc21,5%,13µM*,?,0%
COc1ccc(OC)c(C2CC(=O)Nc3c2c(=O)n(C)c2ncnn32)c1 (centres undefined),3%,nt,nt,-6%
CSc1ccc(NC(=O)NCCCN2CCN(c3ccccc3F)CC2)cc1,8%,21µM*,21µM*,-1%
O=S1(=O)CC(O)C(O)CS1 (centres undefined),nt,?,23µM*,1%
Cc1cccc(C)c1NC(=O)C[n+]1cc(-c2ccccc2)n2c1CCC2,-1%,-4%,1%,-2%
Nc1nc2c(c(=O)[nH]1)N(C=O)C(CNc1ccc(C(=O)N[C@@H](CCC(=O)O)C(=O)O)cc1)CN2 (some centres undefined),nt,2%[21.1 µM],2%[21.1 µM],nt
CCc1ccccc1NC(=O)CNC(=O)CNC(=O)Cc1ccccc1,11%,-10%,-21%,1%
COc1ccc(C2=Nn3c(nnc3-c3ccc(OC)cc3OC)SC2)cc1,9%,nt,nt,nt
CC1(C)CC(=O)C2=C(C1)OC(N)=C(C#N)C2c1ccoc1 (centres undefined),6%,13%,1%,0%
COc1ccc(C(=O)NCC2Cc3c(F)ccc(-c4nc(C)cnc4C)c3O2)cc1F (centres undefined),nt,-25%,-2%[9.04 µM],nt
COc1ccc(-c2noc(N3CCC(C(=O)N(C)c4cc(Cl)ccc4OC)CC3)n2)cc1,-3%,?,16µM*,2%
CCc1ccc(Nc2nc3ccccc3c(=O)s2)cc1,3%,-1%,-8%,2%
O=c1c2ccccc2n(Cc2ccccc2Cl)c(=O)n1CCc1ccccc1,2%,?,?,-6%
Cc1ccc(S(=O)(=O)N2CCc3ccccc3C2CN2C(=O)c3ccccc3C2=O)cc1 (centres undefined),0%,11µM*,22µM*,2%
C[C@H](C[C@H](O)[C@H]1OC1(C)C)C1=C2C[C@H](O)C3[C@@]4(C)CCC(=O)C(C)(C)C4CC[C@]3(C)[C@@]2(C)CC1 (some centres undefined),0%,15µM*,7.3µM*,3%
C[C@@H]1CN([C@H](C)CO)S(=O)(=O)c2ccc(Br)cc2O[C@H]1CN(C)S(C)(=O)=O,nt,-2%,5%,0%
CCOC(=O)[C@]12CCC=C1N(CCC1=CCCCC1)C(=O)[C@H](CC(=O)NCc1ccccc1)C2,nt,?,?,1%
Nc1c(Cl)cc(Cl)cc1C(=O)OCC(=O)NC1CC1,0%,-10%,-17%,8.9µM*
CN(C)c1nc(N/N=C\c2ccc(Cl)c([N+](=O)[O-])c2)nc(Nc2ccc(F)cc2)n1,nt,5.2µM*,5.2µM*,-1%
Cc1ccc(C(=O)/C=C/Nc2ccccc2C(N)=O)cc1,1%,-25%,-15%,-14%
COc1ccc(-c2nnc(SCC(=O)Nc3ccc(C(C)=O)cc3)nc2-c2ccc(OC)cc2)cc1,4%,10µM*,12µM*,-17%
CC12CCC(C(=O)Nc3cccc(Cl)c3)(C(Br)C1=O)C2(C)C (centres undefined),-2%,18µM*,?,-4%

# Compound activity as filed in PubChem.
